As usually defined, the AC50 is the midpoint of the concentration-response curve, whichever way the signal moves.

Active and inactive are the calls of the source. Rule for the calls: active = hit-call score of the fitted dose curve at least 0.9, where 1 is the maximum; inactive = score below 0.9.

Read-out in this test: HGF (gene 3082)
As to the kind of experiment: LTEA_HepaRG_HGF: Life Technologies and Expression Analysis (LTEA) Assay for Hepatocyte Growth Facto (HGF) using HepaRG (AID 2283505). To be noted: mRNA level, 48 h; actives raise or lower the signal. On the procedure: LTEA_HepaRG is a cell based, multiplexed-readout assay that uses HepaRG, a human liver cell line, with measurements taken at 48 hours after chemical dosing on a 96-well plate.LTEA_HepaRG_HGF is one of 102 assay component(s) measured in the LTEA HepaRG cell culture assay. It is a marker of Cell proliferation, survival, death.Data from the assay component LTEA_HepaRG_HGF was analyzed into 1 endpoint. This assay endpoint, LTEA_HepaRG_HGF, was analyzed with bidirectional fitting relative to DMSO as the negative control and baseline of activity. Using a type of inducible reporter, measures of mRNA induction for gain or loss-of-signal activity can be used to understand regulation of transcription factor activity. To generalize the intended target to other relatable targets, this assay endpoint is annotated to the growth factor intended target family, where the subfamily is hepatocyte growth factor.
A total of 1060 chemcials from the ToxCast library were tested in eight-point concentration-response experiments. Cell culture and cytotoxicity assays were conducted at Thermo Fisher Scientific's Custom Services facility (Madison, WI). A single lot of human HepaRG cells (Thermo Fisher Scientific, Frederick, MD) was used for the cell culture experiments. 96-well format collagen type I coated plates of human HepaRG cells were prepared using established methods. Briefly, cryopreserved HepaRG cells were thawed, plated at a density of approximately 100,000 cells/well in HepaRG Thaw, Plate, and General Purpose media (HPRG770, Thermo Fisher Scientific), and incubated for 48 hours. 0.5% DMSO was selected as vehicle control to balance the requisite need of DMSO in HepaRG cultures to maintain differentiation (for example, baseline metabolism, proportions of hepatocytes vs. cholangiocytes), while enabling further hepatic receptor pathway activation (for example, PXR and CAR) in response to chemical exposure. 48 hours after plating, the culture medium was replaced with HepaRG Serum-Free Incudtion Media. Cells were exposed to each test chemical in duplicate and maintained in CO2 incubators for another 48 hours. Chemical plates were thawed to room temperature and 200x concentrations of treatment groups were prepared. 8-point conentration-reponse curves were made with the highest exposure at 100 uM, followed by half-log dilutions, all in 0.5% DMSO. Each test plate contained variouse controls, induction positive controls (1mM phenobarbital), cytotoxicity positive controls ([…] aflatoxin B1), vehicle controls (0.5% DMSO), and total lysis controls (0.5% DMSO). Cell morphology images were taken using an Essen IncuCyte FLR automated microscope, with six 96-well plates imaged in about 24 minutes. Images were captured and exported and JPEG files. Spent culture media was transfered to black-well plates for the LDH assay, and remaining media was sorted at -80 C for later use. Cells were treated with RLT buffer and frozen until shipped for gene expression analysis. Total RNA was isolated from the cell suspension in 75 uL of Buffer RLT (Qiagen, Germantown, MD 20874) by Quintiles/Expression Analysis (Durham, NC) using a custom isolation procedure. Total RNA from each plate well was transferred to a preamplification plate. Fluidigm's 96.96 Dynamic ArrayTM (Fluidigm, Amsterdam, the Netherlands) technology was used for gene expression analyses by quantitative reverse transcription polymerase chain reaction (qRT-PCR, performed by Quintiles/Expression Analysis, Durham, NC)89. Standard TaqManTM Assays (Applied Biosystems/ThermoFisher Scientific, Foster City, CA) were used to assess the expression of 93 genes selected based on their selectivity and sensitivity to important hepatic receptors known to be modulated by environmental chemicals; importance in human hepatocyte functionality; and hepatotoxicity. […]
For the compound `O=NN(c1ccccc1)c1ccccc1`, the outcome was inactive.

`CCCCCCCCCC[N+](C)(C)CCCCCCCCCC`: the AC50 was 50 µM (active).

As to `Cc1cc2c3c(c1)C(c1ccccc1)=N[C@@H](NC(=O)c1ccncc1)C(=O)N3CC2`, the result was inactive.

With `CCCN(CCC)N=O`, the compound was called inactive.

For the compound `CC(C)(c1ccccc1)c1ccc(O)cc1`, the AC50 was 83.2 µM (active).

Consider `CCCCCCCCCc1ccc(O)cc1`, for which the result was inactive.

For the compound `CCC(=O)O[C@H]1CC[C@H]2[C@@H]3CCC4=CC(=O)CC[C@]4(C)[C@H]3CC[C@]12C`, the compound was classed as inactive.

In the case of `O=S(=O)(O)C(F)(F)C(F)(F)C(F)(F)C(F)(F)C(F)(F)C(F)(F)F`, the call was inactive.

In the case of `Clc1ccc(Cl)cc1`, the call was inactive.

With `Cc1cc(O)ccc1Cl`, the compound was classed as inactive.

For the compound `O=C(O)C(F)(F)C(F)(F)C(F)(F)C(F)(F)C(F)(F)C(F)(F)C(F)(F)C(F)(F)C(F)(F)F`, the AC50 is 89.8 µM (active).

As to `Cc1ccccc1[N+](=O)[O-]`, the compound was classed as inactive.

Turning to `Cc1cccc(C)c1N`, the compound was called inactive.

`O=C(NC(=O)c1c(F)cccc1F)Nc1cc(Cl)c(OC(F)(F)C(F)F)c(Cl)c1`: the compound was called inactive.

Consider `CC(C)(O)C(=O)Nc1ccc([N+](=O)[O-])c(C(F)(F)F)c1`, for which the AC50 was 0.0291 µM (active).

On to `CCC(C)(CC)c1cc(NC(=O)c2c(OC)cccc2OC)on1`, for which the call was inactive.

Consider `CN(C)c1nc(=O)n(C2CCCCC2)c(=O)n1C`, for which the outcome was inactive.

With `Cc1ccccc1O`, the compound was classed as inactive.

With `O=C(O)C(F)(F)C(F)(F)C(F)(F)C(F)(F)C(F)(F)F`, the call was inactive.

On to `C1CC2OC2CC1C1CO1` (stereo not given), for which the outcome was inactive.

As to `CCSC(=O)N(CC)C1CCCCC1`, the compound was called inactive.

`Oc1ccc(Cl)cc1Cl`: the result was inactive.

`CCC(C)c1cc([N+](=O)[O-])cc([N+](=O)[O-])c1O` (stereo not given): the AC50 is 2.87 µM (active).

Regarding `O=C(NC(=O)c1cc(F)c(F)cc1Cl)Nc1cc(F)ccc1N1CCC(C(=O)O)CC1`, the compound was called inactive.

For the compound `CCNc1nc(NC(C)C)nc(SC)n1`, the outcome was inactive.

For the compound `Cc1ccc(O)c(C)c1`, the call was inactive.

`CC(c1ccc(O)cc1)(c1ccc(O)cc1)c1ccc(O)cc1`: the AC50 is 25.1 µM (active).

Regarding `Clc1ccc(C(c2ccccc2Cl)C(Cl)(Cl)Cl)cc1` (stereo not given), the compound was called inactive.

For the compound `C=CC(N)=O`, the outcome was inactive.

Take `CCC(C)(c1ccc(O)cc1)c1ccc(O)cc1`: the result was inactive.

Consider `COS(=O)(=O)OC`, for which the result was inactive.

For `N#Cc1ccc(N(CC(N)=O)CC(F)(F)F)cc1C(F)(F)F`, the compound was classed as inactive.

For `O=C(O)C(F)(F)C(F)(F)C(F)(F)C(F)(F)C(F)(F)C(F)(F)C(F)(F)C(F)(F)F`, the AC50 was 50 µM (active).

On to `CCCCCCOC(=O)c1ccccc1C(=O)OCCCCCC`, for which the compound was called inactive.

Regarding `ClC1=C(Cl)[C@]2(Cl)[C@@H]3[C@@H]4C[C@@H]([C@H]5O[C@@H]45)[C@@H]3[C@@]1(Cl)C2(Cl)Cl`, the compound was called inactive.

Turning to `ClC(Cl)=C(c1ccc(Cl)cc1)c1ccc(Cl)cc1`, the call was inactive.

`NS(=O)(=O)C(F)(F)C(F)(F)C(F)(F)C(F)(F)C(F)(F)C(F)(F)C(F)(F)C(F)(F)F`: the AC50 is 12.9 µM (active).

`CCOC(=O)C(O)(c1ccc(Cl)cc1)c1ccc(Cl)cc1`: the outcome was inactive.

For the compound `CO/C=C(/C(=O)OC)c1ccccc1COc1cccc(C(F)(F)F)n1`, the AC50 is 50 µM (active).

On to `Clc1ccc(C(Cl)(Cl)Cl)cc1`, for which the outcome was inactive.

These data come from PubChem BioAssay (EPA / NIEHS).
